Results filed as inconclusive are left out. Entries that show only a call come without a potency. Activity calls are given as the source filed them. Calls come from the whole dose curve; as a rule, active = well fitted activation curve with a large enough effect; inconclusive = small, poorly fitted or top-dose-only effect, or effect the other way; inactive = flat fitted curve, though single readings scatter.

26 compounds from PubChem BioAssay AID1543 (National Center for Advancing Translational Sciences (NCATS), 2009) can be followed below.

Chain of Pyruvate kinase PKLR (Homo sapiens) (P30613 whole entry, looked up): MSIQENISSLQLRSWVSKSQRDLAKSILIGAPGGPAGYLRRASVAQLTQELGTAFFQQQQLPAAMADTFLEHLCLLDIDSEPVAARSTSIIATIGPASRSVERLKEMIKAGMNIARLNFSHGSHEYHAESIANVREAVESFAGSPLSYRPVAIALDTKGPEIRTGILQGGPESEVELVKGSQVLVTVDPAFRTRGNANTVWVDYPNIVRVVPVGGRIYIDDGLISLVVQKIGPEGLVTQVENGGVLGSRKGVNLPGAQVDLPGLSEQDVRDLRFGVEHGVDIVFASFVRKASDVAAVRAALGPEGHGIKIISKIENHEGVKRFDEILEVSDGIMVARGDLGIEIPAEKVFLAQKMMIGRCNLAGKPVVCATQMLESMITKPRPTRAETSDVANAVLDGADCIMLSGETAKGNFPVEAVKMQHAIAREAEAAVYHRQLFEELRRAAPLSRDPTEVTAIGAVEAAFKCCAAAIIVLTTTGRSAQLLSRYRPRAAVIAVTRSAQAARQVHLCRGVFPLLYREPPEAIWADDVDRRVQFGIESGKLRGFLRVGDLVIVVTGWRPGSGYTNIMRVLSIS

For this test, the target named is Pyruvate kinase PKLR (Homo sapiens) (UniProt P30613). Description: Secondary assay for Activators of Human Reticulocyte Pyruvate Kinase. As to conditions: purified hPK-R, LDH-coupled NADH fluorescence kinetic; series mostly up to 57.5 µM. From the text:
Confirmatory assay NIH Chemical Genomics Center [NCGC] Wael M. Rabeh, Lyudmila Nedyalkova and Hee-Wan Park [Structural Genomics Consortium, 100 College St. Toronto, Ontario, Canada] NCGC Assay Overview: Human pyruvate kinase reticulocyte (hPK-R) enzyme was supplied as a highly purified (>95% pure) preparation from Structural Genomics Consortium in Toronto (Ontario, Canada) and a secondary assay was used to evaluate compounds. This assay couples the formation of pyruvate from hPK-R using lactate dehydrogenase (LDH) and NADH. The depletion of NADH is followed in a fluorescent-based kinetic assay that follows the formation of pyruvate to lactate, as catalyzed LDH. Pyruvate kinase substrates, PEP and ADP, were present in the assay at 0.1 mM and 4 mM respectively. In this kinetic assay initial rates were determined by following the fluorescence of NADH depletion.
NCGC Assay Protocol Summary: Three uL of substrate mix (final concentration, 50 mM Tris-Cl pH 8.0, 200 mM KCl, 15 mM MgCl2, 0.1 mM PEP, 4.0 mM ADP, and 0.2 mM NADH) was dispensed into black-solid 1536 well plates. 23 nL of compounds were delivered by a pin tool and 1 uL of enzyme mix (final concentrations, 10 nM hPK-R and 1 uM of LDH) was added. Plates were immediately placed in ViewLux (Perkin Elmer) and NADH fluorescence was determined at 30 second exposure intervals for between 3 and 6 minutes. Data were normalized to the uninhibited and EC100 activation using known activators such as fructose-bis-phosphate.
Take `O=C(c1ccc2c(c1)OCCO2)N1CCN(S(=O)(=O)c2c(F)cccc2F)CC1`: the Potency entry was “inactive”.

Consider `C[C@H]1CN(S(=O)(=O)c2ccc3c(c2)OCCO3)CCN1S(=O)(=O)c1c(F)cccc1F`, for which the Potency entry was “inactive”.

Take `CCCCCn1ncc2c3sc(C)cc3n(C)c2c1=O`: the Potency entry is “inactive”.

Consider `O=S(=O)(c1ccc2c(c1)OCCO2)N1CCN(S(=O)(=O)c2c(F)cccc2F)CC1`, for which the Potency result was “inactive”.

Regarding `O=S(=O)(c1ccc2ccccc2c1)N1CCN(S(=O)(=O)c2c(F)cccc2F)CC1`, the Potency result is “inactive”.

In the case of `Cn1c2cc(C#N)sc2c2cnn(Cc3ccccc3F)c(=O)c21`, the Potency result is “inactive”.

In the case of `Cn1c2cc(C=O)sc2c2cnn(Cc3ccccc3F)c(=O)c21`, the Potency is 398 nM (active).

In the case of `O=S(=O)(c1c(F)cccc1F)N1CCN(S(=O)(=O)c2c(F)cccc2F)CC1`, the Potency result is “inactive”.

In the case of `CC(C)c1cc2c(s1)c1cnn(Cc3ccccc3F)c(=O)c1n2C`, the Potency was 4470 nM (active).

`CC(=O)c1cc2c(s1)c1cnn(Cc3ccccc3F)c(=O)c1n2C`: the Potency was 631 nM (active).

For `O=C(c1c(F)cccc1F)N1CCN(S(=O)(=O)c2ccc3c(c2)OCCO3)CC1`, the Potency result is “inactive”.

For `Cn1c2cc(S(C)=O)sc2c2cnn(Cc3ccccc3F)c(=O)c21` (stereo unspecified), the Potency was 1120 nM (active).

For `COc1ccc(Cn2ncc3c4sc(C)cc4n(C)c3c2=O)cc1`, the Potency is 631 nM (active).

For the compound `O=S(=O)(c1ccc2c(c1)OCCO2)N1CCN(S(=O)(=O)c2c(F)ccc(O)c2F)CC1`, the Potency result was “inactive”.

As for `O=S(=O)(c1ccc2c(c1)OCO2)N1CCN(S(=O)(=O)c2c(F)cccc2F)CC1`, the Potency result is “inactive”.

With `C[C@@H]1CN(S(=O)(=O)c2ccc3c(c2)OCCO3)CCN1S(=O)(=O)c1c(F)cccc1F`, the Potency entry was “inactive”.

In the case of `CSc1cc2c(s1)c1cnn(Cc3ccccc3F)c(=O)c1n2C`, the Potency is 708 nM (active).

`O=S(=O)(c1ccc2c(c1)OCCO2)N1CCN(S(=O)(=O)c2ccc3c(c2)OCCO3)CC1`: the Potency result is “inactive”.

As for `C[C@H]1CN(S(=O)(=O)c2c(F)cccc2F)CCN1S(=O)(=O)c1ccc2c(c1)OCCO2`, the Potency entry was “inactive”.

As for `O=S(=O)(NC1CCC(NS(=O)(=O)c2c(F)cccc2F)CC1)c1ccc2c(c1)OCCO2` (stereo unspecified), the Potency entry was “inactive”.

Take `COc1ccc(S(=O)(=O)N2CCN(S(=O)(=O)c3ccc(OC)cc3)CC2)cc1`: the Potency result is “inactive”.

As to `CCc1cc2c(s1)c1cnn(Cc3ccccc3F)c(=O)c1n2C`, the Potency is 5620 nM (active).

Take `Cc1cc2c(s1)c1cnn(Cc3c(F)c(F)cc(F)c3F)c(=O)c1n2C`: the Potency entry was “inactive”.

On to `Cn1c2ccsc2c2cnn(Cc3ccccc3F)c(=O)c21`, for which the Potency is 14100 nM (active).

Regarding `O=S(=O)(c1ccc(Cl)cc1)N1CCN(S(=O)(=O)c2ccc3c(c2)OCCO3)CC1`, the Potency result was “inactive”.

Take `O=S(=O)(c1cccc(F)c1)N1CCN(S(=O)(=O)c2ccc3c(c2)OCCO3)CC1`: the Potency entry was “inactive”.
